Where “and” joins values, the source holds several entries; their conditions need not be identical. Identical values can stand only once. The campaign covered roughly 5,500 compounds. About 2,000 (36%) were called active. Inconclusive results (about 18%) are left out. Cut-off read from the data, not from the text of the source: active = normalized growth mostly below about 0.91 (no sharp cut-off); inconclusive = no clear call, values can overlap the other calls; inactive = mostly above about 0.92. This is one part of the list.
Assay: chemical genetic growth profiling, strain panel (AID 1159580);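 note: tested at 20 µM; growth read once vehicle control cultures reached saturation at 30 °C; 1 = growth at the plate median or of vehicle wells; lower values mean less growth of the strain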
Conditions: S. cerevisiae deletion strains, growth OD

Measured: normalized growth

CC1(C)S[C@@H]2[C@H](NC(=O)Cc3ccccc3)C(=O)N2[C@H]1C(=O)O
inactive: locus YAL021C, strain ccr4, active compounds read low 1.03 | locus YAL026C, strain drs2, active compounds read low 1.04 | locus YAL030W, strain snc1, active compounds read low 1.03 | locus YBL061C, strain skt5, active compounds read low 1.04 | locus YBR009C, strain hhf1, active compounds read low 1.03 | locus YBR021W, strain FUR4, active compounds read low 1.01 | locus YBR023C, strain chs3, active compounds read low 1.04 | locus YBR171W, strain sec66, active compounds read low 1.04 | locus YBR229C, strain ROT2, active compounds read low 1 | locus YBR231C, strain swc5, active compounds read low 1.02 | locus YBR279W, strain paf1, active compounds read low 1.02 | locus YCL011C, strain gbp2, active compounds read low 1.04 | locus YCL016C, strain dcc1, active compounds read low 1.03 | locus YCL029C, strain bik1, active compounds read low 1.02 | locus YCL061C, strain MRC1, active compounds read low 1.02 | locus YCL069W, strain vba3, active compounds read low 1.04 | locus YCR088W, strain abp1, active compounds read low 1.03 | locus YDL005C, strain med2, active compounds read low 1.02 | locus YDL035C, strain GPR1, active compounds read low 1.01 | locus YDL040C, strain nat1, active compounds read low 1.03 | locus YDL074C, strain BRE1, active compounds read low 1.01 | locus YDL101C, strain DUN1, active compounds read low 1.01 | locus YDL134C, strain PPH21, active compounds read low 1 | locus YDL185W, strain tfp1, active compounds read low 1 | locus YDL192W, strain arf1, active compounds read low 1.02 | locus YDR001C, strain nth1, active compounds read low 1.01 | locus YDR069C, strain doa4, active compounds read low 1 | locus YDR101C, strain arx1, active compounds read low 1.02 | locus YDR137W, strain rgp1, active compounds read low 1.03 | locus YDR150W, strain NUM1, active compounds read low 1 | locus YDR159W, strain sac3, active compounds read low 1.02 | locus YDR162C, strain NBP2, active compounds read low 1.01 | locus YDR195W, strain ref2 1.01 | locus YDR297W, strain sur2, active compounds read low 1.01 | locus YDR318W, strain mcm21, active compounds read low 1.02 | locus YDR334W, strain swr1, active compounds read low 1.04 | locus YDR335W, strain msn5, active compounds read low 1.03 | locus YDR388W, active compounds read low 1.02 | locus YDR392W, strain spt3, active compounds read low 0.994 | locus YDR502C, strain sam2, active compounds read low 1.02 | locus YEL003W, strain gim4, active compounds read low 1.03 | locus YEL037C, strain rad23, active compounds read low 1.03 | locus YEL061C, strain CIN8 (second series), active compounds read low 1.02 | locus YEL061C, strain CIN8, active compounds read low 1 | locus YER015W, strain faa2, active compounds read low 1.03 | locus YER016W, strain bim1, active compounds read low 1.02 | locus YER110C, active compounds read low 1.03 | locus YER111C, strain swi4, active compounds read low 1.01 | locus YER155C, strain BEM2 (second series), active compounds read low 1.03 | locus YER155C, strain BEM2, active compounds read low 0.999 | locus YER167W, strain BCK2, active compounds read low 1 | locus YFR010W, strain ubp6, active compounds read low 1.03 | locus YGL078C, strain dbp3, active compounds read low 1.01 | locus YGL086W, strain mad1, active compounds read low 1.01 | locus YGL167C, strain pmr1, active compounds read low 1.04 | locus YGL173C, strain kem1, active compounds read low 1.05 | locus YGL227W, strain vid30, active compounds read low 1.05 | locus YGL240W, strain doc1, active compounds read low 0.993 | locus YGL248W, strain PDE1, active compounds read low 1.01 | locus YGL253W, strain hxk2, active compounds read low 1.04 | locus YGR078C, strain PAC10, active compounds read low 1.01 | locus YGR135W, strain pre9, active compounds read low 1.02 | locus YGR252W, strain gcn5, active compounds read low 0.994 | locus YHR013C, strain ard1, active compounds read low 1.03 | locus YHR027C, strain rpn1, active compounds read low 1.01 | locus YHR030C, strain SLT2, active compounds read low 1.01 and 0.977 | locus YHR079C, strain IRE1 (second series), active compounds read low 1.03 | locus YHR079C, strain IRE1, active compounds read low 0.981 | locus YHR094C, strain hxt1, active compounds read low 1.02 | locus YHR129C, strain ARP1, active compounds read low 0.999 | locus YHR142W, strain chs7, active compounds read low 1.06 | locus YHR200W, strain rpn10, active compounds read low 1.02 | locus YIL066C, strain RNR3, active compounds read low 1 | locus YIL073C, strain SPO22, active compounds read low 1.05 | locus YIL125W, strain kgd1, active compounds read low 1.01 | locus YIR030C, strain dcg1, active compounds read low 1.02 | locus YJL092W, strain hpr5, active compounds read low 1.03 | locus YJL095W, strain BCK1 (second series), active compounds read low 1.02 | locus YJL095W, strain BCK1, active compounds read low 1 and 0.971 | locus YJL115W, strain asf1, active compounds read low 1.03 | locus YJL129C, strain trk1, active compounds read low 1.05 | locus YJL134W, strain LCB3, active compounds read low 1.01 | locus YJL154C, strain vps35, active compounds read low 1.03 | locus YJL164C, strain tpk1, active compounds read low 1.04 | locus YJL166W, strain qcr8, active compounds read low 1.01 | locus YJL168C, strain set2, active compounds read low 1.02 | locus YJL187C, strain SWE1 (second series), active compounds read low 1 | locus YJR043C, strain POL32, active compounds read low 1

Source: PubChem BioAssay AID1159580 (chemical genetic matrix, 2015)
